In PubChem BioAssay AID1159580 (chemical genetic matrix, 2015):
About 2,000 (36%) of roughly 5,500 compounds were called active. Inconclusive results (about 18%) are left out. Rule as the data show it: active = normalized growth mostly below about 0.91 (no sharp cut-off); inconclusive = no clear call, values can overlap the other calls; inactive = mostly above about 0.92. This is one part of the list.

Test: chemical genetic growth profiling, strain panel (AID 1159580);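 also: tested at 20 µM; growth read once vehicle control cultures reached saturation at 30 °C; 1 = growth at the plate median or of vehicle wells; lower values mean less growth of the strain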
Details: S. cerevisiae deletion strains, growth OD
[1] = locus YAR019C, strain CDC15, hits give low values
[2] = locus YBL105C, strain PKC1, hits give low values
[3] = locus YBR135W, strain CKS1, hits give low values
[4] = locus YBR136W, strain MEC1, hits give low values
[5] = locus YBR160W, strain CDC28, hits give low values
[6] = locus YDL017W, strain CDC7, hits give low values
[7] = locus YDL028C, strain MPS1, hits give low values
[8] = locus YDL101C, strain DUN1, hits give low values
[9] = locus YDL108W, strain KIN28, hits give low values
[10] = locus YDL214C, strain PRR2, hits give low values
[11] = locus YDR052C, strain DBF4, hits give low values
[12] = locus YDR226W, strain ADK1, hits give low values
[13] = locus YDR477W, strain SNF1, hits give low values
[14] = locus YER123W, strain YCK3, hits give low values
[15] = locus YER133W, strain GLC7, hits give low values
[16] = locus YFL009W, strain cdc4, hits give low values
[17] = locus YFL029C, strain CAK1, hits give low values
[18] = locus YFR003C, strain YPI1, hits give low values
[19] = locus YFR019W, strain FAB1, hits give low values
[20] = locus YFR028C, strain CDC14, hits give low values
[21] = locus YGR040W, strain KSS1, hits give low values
[22] = locus YGR052W, strain FMP48, hits give low values
[23] = locus YGR092W, strain DBF2, hits give low values
[24] = locus YHR030C, strain SLT2, hits give low values
[25] = locus YHR079C, strain IRE1, hits give low values
[26] = locus YHR082C, strain KSP1, hits give low values
[27] = locus YHR205W, strain SCH9, hits give low values
[28] = locus YIL147C, strain SLN1, hits give low values
[29] = locus YJL095W, strain BCK1, hits give low values
[30] = locus YJL128C, strain PBS2, hits give low values
[31] = locus YJL157C, strain FAR1, hits give low values
[32] = locus YJR016C, strain ILV3, hits give low values
[33] = locus YJR066W, strain TOR1 (second series), hits give low values
[34] = locus YJR066W, strain TOR1, hits give low values
[35] = locus YKL048C, strain ELM1, hits give low values
[36] = locus YKL067W, strain YNK1, hits give low values
[37] = locus YKL101W, strain HSL1, hits give low values
[38] = locus YKL193C, strain SDS22, hits give low values
[39] = locus YKL203C, strain TOR2, hits give low values
[40] = locus YLR113W, strain HOG1, hits give low values
[41] = locus YLR133W, strain CKI1, hits give low values
[42] = locus YLR403W, strain SFP1, hits give low values
[43] = locus YML070W, strain DAK1, hits give low values
[44] = locus YMR001C, strain CDC5, hits give low values
[45] = locus YMR205C, strain PFK2 (second series), hits give low values
[46] = locus YMR277W, strain FCP1, hits give low values
[47] = locus YNL006W, strain LST8, hits give low values
[48] = locus YNL020C, strain ARK1, hits give low values
[49] = locus YNL161W, strain CBK1, hits give low values
[50] = locus YNL183C, strain NPR1, hits give low values
[51] = locus YNL222W, strain SSU72, hits give low values
[52] = locus YNL307C, strain MCK1 (second series), hits give low values
[53] = locus YOL078W, strain AVO1, hits give low values
[54] = locus YOL136C, strain PFK27, hits give low values
[55] = locus YOR061W, strain CKA2, hits give low values
[56] = locus YOR119C, strain RIO1, hits give low values
[57] = locus YOR231W, strain MKK1, hits give low values
[58] = locus YOR329C, strain SCD5, hits give low values
[59] = locus YPL031C, strain PHO85, hits give low values
[60] = locus YPL153C, strain RAD53, hits give low values
[61] = locus YPL204W, strain HRR25, hits give low values
[62] = locus YPL209C, strain IPL1, hits give low values
[63] = locus YPL256C, strain CLN2, hits give low values
[64] = locus YPR025C, strain CCL1, hits give low values
[65] = locus YPR106W, strain ISR1, hits give low values
[66] = locus YPR111W, strain DBF20, hits give low values
[67] = strain TSCII, hits give low values
[68] = locus YDL132W, strain cdc53, hits give low values
[69] = locus YDR054C, strain cdc34, hits give low values
[70] = locus YNL207W, strain RIO2, hits give low values
[71] = strain NNK1, hits give low values

Measured: normalized growth

CC(C)(C)c1cc(C(=O)/C(C#N)=N\Nc2ccc(Cl)cc2)no1
active: [10] 0.253 | [13] 0.229 | [14] 0.146 | [15] 0.326 | [19] 0.116 | [21] 0.321 | [22] 0.281 | [23] 0.0911 | [24] 0.212 | [25] 0.106 | [26] 0.154 | [27] 0.043 | [29] 0.145 | [30] 0.396 | [31] 0.165 | [33] 0.237 | [34] 0.169 | [35] 0.172 | [36] 0.213 | [37] 0.106 | [39] 0.284 | [40] 0.156 | [41] 0.112 | [42] 0.149 | [43] 0.137 | [45] 0.137 | [48] 0.119 | [50] 0.294 | [52] 0.0976 | [54] 0.191 | [55] 0.103 | [56] 0.337 | [57] 0.0922 | [59] 0.105 | [60] 0.115 | [61] 0.115 | [63] 0.146 | [65] 0.842
inactive: [1] 0.959 | [2] 0.974 | [3] 0.952 | [4] 0.963 | [5] 0.966 | [6] 0.96 | [7] 0.95 | [8] 0.979 | [9] 0.962 | [11] 0.967 | [12] 0.952 | [16] 0.907 | [17] 0.95 | [18] 0.96 | [20] 0.958 | [28] 0.957 | [32] 0.914 | [38] 0.959 | [44] 0.958 | [46] 0.953 | [47] 0.981 | [49] 0.96 | [51] 0.966 | [53] 0.922 | [58] 0.975 | [62] 0.97 | [64] 0.961 | [66] 0.874 | [67] 0.948

N#C/C(=N/Nc1ccc(Cl)cc1)C(=O)C1CC1
inactive: [10] 0.807 | [19] 0.916 | [22] 0.666 | [25] 0.604 | [26] 0.691 | [27] 0.711 | [30] 0.862 | [31] 0.757 | [33] 0.737 | [34] 0.643 | [36] 0.763 | [37] 0.802 | [41] 0.811 | [43] 0.735 | [45] 0.774 | [48] 0.805 | [54] 0.752 | [55] 0.81 | [65] 0.92 | [66] 0.876 | [71] 0.885
active: [1] 0.863 | [2] 0.86 | [3] 0.854 | [4] 0.86 | [5] 0.863 | [6] 0.865 | [7] 0.859 | [8] 0.903 | [9] 0.86 | [68] 0.847 | [11] 0.862 | [69] 0.848 | [12] 0.855 | [13] 0.674 | [14] 0.492 | [15] 0.626 | [16] 0.844 | [17] 0.853 | [18] 0.857 | [20] 0.854 | [21] 0.665 | [23] 0.332 | [24] 0.416 | [28] 0.865 | [29] 0.416 | [32] 0.854 | [35] 0.793 | [38] 0.851 | [39] 0.706 | [40] 0.567 | [42] 0.646 | [44] 0.855 | [46] 0.847 | [47] 0.856 | [49] 0.86 | [50] 0.551 | [70] 0.842 | [51] 0.848 | [52] 0.641 | [53] 0.846 | [56] 0.667 | [57] 0.576 | [58] 0.86 | [59] 0.592 | [60] 0.595 | [61] 0.554 | [62] 0.853 | [63] 0.65 | [64] 0.856 | [67] 0.85

N#CC(C#N)=NNc1ccc(-n2ccc(C(F)(F)F)n2)cc1
inactive: [4] 0.905 | [5] 0.902 | [6] 0.926 | [7] 0.923 | [9] 0.907 | [12] 0.917 | [18] 0.927 | [20] 0.899 | [27] 0.595 | [28] 0.928 | [30] 0.915 | [47] 0.914 | [58] 0.924 | [65] 0.902 | [66] 0.878
active: [1] 0.871 | [2] 0.899 | [3] 0.893 | [8] 0.88 | [68] 0.76 | [10] 0.348 | [11] 0.876 | [69] 0.607 | [13] 0.368 | [14] 0.208 | [15] 0.422 | [16] 0.876 | [17] 0.853 | [19] 0.199 | [21] 0.48 | [22] 0.31 | [23] 0.176 | [24] 0.131 | [25] 0.175 | [26] 0.271 | [29] 0.204 | [31] 0.329 | [32] 0.895 | [33] 0.225 | [34] 0.201 | [35] 0.321 | [36] 0.403 | [37] 0.349 | [38] 0.875 | [39] 0.283 | [40] 0.207 | [41] 0.383 | [42] 0.448 | [43] 0.229 | [44] 0.883 | [45] 0.433 | [46] 0.865 | [48] 0.349 | [49] 0.884 | [50] 0.292 | [70] 0.875 | [51] 0.861 | [52] 0.379 | [53] 0.739 | [54] 0.202 | [55] 0.568 | [56] 0.419 | [57] 0.156 | [59] 0.273 | [60] 0.157 | [61] 0.183 | [62] 0.897 | [63] 0.178 | [64] 0.89 | [71] 0.866 | [67] 0.861
